Laboratory results as given in PubChem BioAssay AID1159580 (chemical genetic matrix, 2015).
Where “and” joins values, the source holds several entries; their conditions need not be identical. Identical values can stand only once. Hit rate of the full screen: of about 5,500 compounds, about 2,000 (36%) were called active. About 18% were inconclusive and are not listed. No stated cut-off is given here; in the data, active means normalized growth mostly below about 0.91 (no sharp cut-off); inconclusive means no clear call, values can overlap the other calls; inactive means mostly above about 0.92. The list shows a part of the results.

Experiment: chemical genetic growth profiling, strain panel (AID 1159580);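 further: tested at 20 µM; growth read once vehicle control cultures reached saturation at 30 °C; 1 = growth at the plate median or of vehicle wells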
Details: S. cerevisiae deletion strains, growth OD

Measured: normalized growth

COc1ccc(-c2cc(=O)c3c(O)cc(O)cc3o2)cc1
inactive: locus YAL013W, strain DEP1, stronger effect = lower value 1.01 | locus YAL021C, strain ccr4, stronger effect = lower value 0.967 | locus YAL026C, strain drs2, stronger effect = lower value 0.975 | locus YAL030W, strain snc1, stronger effect = lower value 1 | locus YBL061C, strain skt5, stronger effect = lower value 1 | locus YBR009C, strain hhf1, stronger effect = lower value 0.939 | locus YBR021W, strain FUR4, stronger effect = lower value 1.02 | locus YBR023C, strain chs3, stronger effect = lower value 0.961 | locus YBR171W, strain sec66, stronger effect = lower value 0.999 | locus YBR229C, strain ROT2, stronger effect = lower value 1 | locus YBR231C, strain swc5, stronger effect = lower value 0.981 | locus YBR279W, strain paf1, stronger effect = lower value 0.977 | locus YCL011C, strain gbp2, stronger effect = lower value 0.958 | locus YCL016C, strain dcc1, stronger effect = lower value 0.955 | locus YCL029C, strain bik1, stronger effect = lower value 0.976 | locus YCL069W, strain vba3, stronger effect = lower value 0.967 | locus YCR088W, strain abp1, stronger effect = lower value 0.987 | locus YDL005C, strain med2, stronger effect = lower value 1.02 | locus YDL035C, strain GPR1, stronger effect = lower value 1.03 | locus YDL040C, strain nat1, stronger effect = lower value 0.996 | locus YDL074C, strain BRE1, stronger effect = lower value 0.95 | locus YDL101C, strain DUN1, stronger effect = lower value 0.978 | locus YDL185W, strain tfp1, stronger effect = lower value 0.963 | locus YDL192W, strain arf1, stronger effect = lower value 0.989 | locus YDR001C, strain nth1, stronger effect = lower value 0.988 | locus YDR069C, strain doa4, stronger effect = lower value 1.02 | locus YDR101C, strain arx1, stronger effect = lower value 0.985 | locus YDR137W, strain rgp1, stronger effect = lower value 0.87 | locus YDR159W, strain sac3, stronger effect = lower value 0.996 | locus YDR162C, strain NBP2, stronger effect = lower value 0.999 | locus YDR195W, strain ref2 1.1 | locus YDR297W, strain sur2, stronger effect = lower value 0.994 | locus YDR318W, strain mcm21, stronger effect = lower value 0.982 | locus YDR334W, strain swr1, stronger effect = lower value 0.992 | locus YDR335W, strain msn5, stronger effect = lower value 0.978 | locus YDR388W, stronger effect = lower value 0.979 | locus YDR392W, strain spt3, stronger effect = lower value 0.804 | locus YDR502C, strain sam2, stronger effect = lower value 0.984 | locus YEL003W, strain gim4, stronger effect = lower value 0.963 | locus YEL037C, strain rad23, stronger effect = lower value 0.994 | locus YEL061C, strain CIN8 (second series), stronger effect = lower value 0.988 | locus YEL061C, strain CIN8, stronger effect = lower value 0.987 | locus YER015W, strain faa2, stronger effect = lower value 0.964 | locus YER016W, strain bim1, stronger effect = lower value 1.01 | locus YER110C, stronger effect = lower value 0.972 | locus YER111C, strain swi4, stronger effect = lower value 1.01 | locus YER155C, strain BEM2 (second series), stronger effect = lower value 0.966 | locus YER155C, strain BEM2, stronger effect = lower value 0.991 | locus YER167W, strain BCK2, stronger effect = lower value 1 | locus YFR010W, strain ubp6, stronger effect = lower value 1.01 | locus YGL078C, strain dbp3, stronger effect = lower value 0.978 | locus YGL086W, strain mad1, stronger effect = lower value 0.989 | locus YGL167C, strain pmr1, stronger effect = lower value 1.01 | locus YGL173C, strain kem1, stronger effect = lower value 1.01 | locus YGL227W, strain vid30, stronger effect = lower value 0.99 | locus YGL240W, strain doc1, stronger effect = lower value 0.975 | locus YGL248W, strain PDE1, stronger effect = lower value 0.984 | locus YGL253W, strain hxk2, stronger effect = lower value 0.964 | locus YGR135W, strain pre9, stronger effect = lower value 0.984 | locus YGR252W, strain gcn5, stronger effect = lower value 1.04 | locus YHR013C, strain ard1, stronger effect = lower value 1.06 | locus YHR027C, strain rpn1, stronger effect = lower value 1.01 | locus YHR079C, strain IRE1 (second series), stronger effect = lower value 0.971 | locus YHR094C, strain hxt1, stronger effect = lower value 0.992 | locus YHR129C, strain ARP1, stronger effect = lower value 0.998 | locus YHR142W, strain chs7, stronger effect = lower value 0.914 | locus YHR200W, strain rpn10, stronger effect = lower value 0.979 | locus YIL066C, strain RNR3, stronger effect = lower value 1.01 | locus YIL073C, strain SPO22, stronger effect = lower value 0.942 | locus YIL125W, strain kgd1, stronger effect = lower value 0.996 | locus YIR030C, strain dcg1, stronger effect = lower value 0.981 | locus YJL092W, strain hpr5, stronger effect = lower value 0.983 | locus YJL095W, strain BCK1 (second series), stronger effect = lower value 0.998 | locus YJL115W, strain asf1, stronger effect = lower value 1 | locus YJL129C, strain trk1, stronger effect = lower value 0.946 | locus YJL134W, strain LCB3, stronger effect = lower value 1 | locus YJL154C, strain vps35, stronger effect = lower value 0.999 | locus YJL164C, strain tpk1, stronger effect = lower value 0.931 | locus YJL166W, strain qcr8, stronger effect = lower value 0.965 | locus YJL168C, strain set2, stronger effect = lower value 0.999 | locus YJL187C, strain SWE1 (second series), stronger effect = lower value 0.979 | locus YJL187C, strain SWE1, stronger effect = lower value 1.01 | locus YJR043C, strain POL32, stronger effect = lower value 1.04
1.01 (inactive) and 0.823 (active): locus YHR030C, strain SLT2, stronger effect = lower value
active: locus YHR079C, strain IRE1, stronger effect = lower value 0.847 | locus YJR066W, strain TOR1, stronger effect = lower value 0.792
0.957 (inactive) and 0.879 (active): locus YJL095W, strain BCK1, stronger effect = lower value
